# Assay results published in ChEMBL document CHEMBL3988442, “University of Dundee, Small-Polar-MMV Screening Library” (2021).
# Hit rate of the full screen: of about 48,000 compounds, about 13,000 (27%) showed an effect of 50% or more. Some of the results follow.
# Tested on: Wolbachia pipientis
# Test: Anti-Wolbachia Cell-Based Screen
# Assay type: functional
# Design: scale not given: in the data most compounds retested in dose-response had high values
# Conditions: 5 µM
row,SMILES,Percent Effect [%]
1,CNC(=O)[C@H]1C[C@@H]2CN(Cc3ccc(OC)cc3)C[C@H]1O2.O=C(O)C(F)(F)F,98.44
2,CCn1ncc2c1CN(C(=O)c1cc(C)oc1C)CC2COC.O=C(O)C(F)(F)F (stereo not drawn),-2.484
3,Cc1nn2cccnc2c1C(=O)N1CCCC(n2ccnc2)C1 (stereo not drawn),4.541
4,Cc1ccccc1C(=O)N1CC[C@@H](N2CCC(O)CC2)[C@H](O)C1,2.362
5,CSC(C)(C)CNC(=O)NC1CCSCC1,-7.35
6,COc1c(NS(=O)(=O)c2ccc(C)c(C)c2)c(C)nn1C,-13.12
7,CCS(=O)(=O)N1C[C@@H](c2cc(O)nc(C)n2)[C@H](c2ccccc2F)C1,95.46
8,Cc1c(CN2CCc3[nH]cnc3C2C2CC2)[nH]c2ccc(F)cc12 (stereo not drawn),10.14
9,Cc1cnc(N2C[C@@H]3[C@@H](C(=O)NC(C)C)CCS(=O)(=O)[C@@H]3C2)nc1,-24.89
10,c1csc(CCN2CCCC2c2noc(C3CC3)n2)c1 (stereo not drawn),-13.07
11,COc1cc(N2CCCC(c3nccn3Cc3cccnc3)C2)ncn1 (stereo not drawn),-16.56
12,CCOCCCNC(=O)CN(c1cccc(F)c1)S(C)(=O)=O,112.7
13,CC1c2ncc(COCC3CCOCC3)n2CCN1S(C)(=O)=O (stereo not drawn),-5.189
14,Cc1cc(N2Cc3cnc(CC(C)C)nc3C2)nc(N)n1,-9.889
15,CCc1c(C(=O)N2CCC(CC(N)=O)CC2)cnn1C(C)(C)C,114.3
16,O=C(Cn1c(=O)oc2ccccc21)NCC(O)c1ccc2c(c1)CCO2 (stereo not drawn),-5.514
17,CCN1CCCC(C)(C(=O)NCCc2nnc(C)[nH]2)C1 (stereo not drawn),0.7717
18,Cc1noc([C@@H]2CCCN2C(=O)C2CCN(C(=O)C3CCC3)CC2)n1,-13.41
19,O=C1CCOC[C@]2(CN(Cc3ccccc3)C[C@H]2c2cccnc2)N1,97.51
20,Cc1cc(NCC(=O)NCC(F)(F)F)nc(-c2ccncc2)n1,6.905
21,COC(=O)NCC(=O)NCC1(c2c(F)cccc2F)CCCC1,1.826
22,CCc1csc(C2CCCN(C(=O)c3ccc(=O)n(CC)n3)C2)n1 (stereo not drawn),101.1
23,CCc1nnsc1C(=O)N(C)Cc1ccc(C)o1,0.8104
24,CN(c1ccc(F)c(F)c1)S(=O)(=O)c1cc2c(c(C(=O)O)c1)OCCO2,-16.04
25,CC(C)c1nc2n(n1)CC(Nc1ncnc3c1CCC3)CC2 (stereo not drawn),-10.8

row,SMILES,Percent Effect [%]
1,O=C(N[C@@H]1CN(Cc2ccc(F)cc2)C[C@H]1O)c1cscn1,113.4
2,CCOc1ccnc(N2CCN(C(=O)CCc3ccncc3)CC2)n1,-7.253
3,COCCC(=O)N(C)Cc1nc(C(F)(F)F)cs1,98.57
4,Cc1ccc(C)c(NC(=O)Nc2c[nH]c(=O)[nH]c2=O)c1,-8.651
5,CC(=O)c1cn(CC(=O)N2CCC(O)(CO)CC2)c2ccccc12,-13.61
6,Cc1cccc(Cl)c1NC(=O)Cn1cc(C(=O)O)ccc1=O,9.076
7,Cc1cc(C)c(CNC(=O)N2CCCC2c2ccccc2)c(=O)[nH]1 (stereo not drawn),10.36
8,CCc1ccccc1CNC(=O)CNC(=O)C(C)(C)C,-5.244
9,Cc1noc(C)c1-c1cnc(CC2CCN(C(=O)c3cc[nH]n3)C2)cn1 (stereo not drawn),-12.99
10,COCc1nc(C(=O)N2CCCC(n3ccnc3)C2)cs1 (stereo not drawn),102.7
11,O=C1CCC(C(=O)N2CCOC(Cc3ccc(F)cc3)C2)=NN1 (stereo not drawn),-6.141
12,CN(C(=O)C1CC(=O)N(CCc2ccccc2)C1)c1nccs1 (stereo not drawn),3.016
13,Cc1oc(-c2ccco2)nc1CC(=O)NCC(C)(C)N(C)C,-56.87
14,CC(C)n1nc(CN2CCCC2=O)c2c1CN(C(=O)c1ccno1)C2,92.04
15,CCc1nsc(N2CCN(CC(=O)Nc3c(C)n[nH]c3C)CC2)n1,-25.55
16,O=C(CN1CC(n2cccn2)C1)NCCC1=CCCCC1,104.9
17,O=C(NC1CCCC1)c1cc2c(s1)CCN2C(=O)c1ccccc1,94.77
18,c1ccc(-c2nc3c(c(NCCn4ccnn4)n2)CCNCC3)nc1,-1.189
19,c1c[nH]c(-c2cn(CCSc3cnn[nH]3)nn2)n1,-6.5
20,CCOC(=O)NCCNC(=O)c1cc(Br)cn1C(C)C,-7.035
21,CCCc1cc(CN(C)C2CCSCC2)n[nH]1,-21.94
22,CC(C)CN1CC(C(=O)NCc2cccnc2-n2cccn2)CC1=O (stereo not drawn),126
23,CCCc1nnc(N2CCN(c3ccccc3F)CC2)o1,104.4
24,Cc1oncc1C(=O)N[C@@H]1CN(Cc2ccoc2)C[C@@H]2CCCO[C@@H]21.O=C(O)C(F)(F)F,105.5
25,CN(C)CCN1CCc2ncc(CN(C)Cc3ccco3)n2CC1,24.09

row,SMILES,Percent Effect [%]
1,COc1ccccc1C(C)N1CCN(S(C)(=O)=O)CC1 (stereo not drawn),-21.28
2,CC(C)(C)c1cc2ncn(CCCN3CCCCC3CO)c(=O)c2s1 (stereo not drawn),91.32
3,Cc1ccc(CNC(=O)c2cc(CN3CCC(O)CC3)on2)s1,-1.351
4,CCNC(=O)C1CCN(c2cc(-c3ccccc3)nc3cc(C)nn23)C1 (stereo not drawn),-12.78
5,CC(C)N(C)Cc1cnc2n1CCN(Cc1cccc(C#N)c1)C2,113.4
6,COc1ccc(CNC(=O)NC2CCC(O)CC2)c(C(F)(F)F)c1 (stereo not drawn),20.35
7,Cc1nc(C2CCCN(C(=O)COCc3ccccc3Cl)C2)no1 (stereo not drawn),-13.21
8,O=C(c1ccccn1)N1C[C@@H]2CC[C@H](C1)N(C(=O)CCc1cccs1)C2,-9.254
9,CCCN1CCCC2(CCN(Cc3cncn3C3CCCCC3)C2)C1=O (stereo not drawn),-18.59
10,CC(C)C(C)NC(=O)Nc1ccc(F)c(C(N)=O)c1 (stereo not drawn),114.2
11,COCC(=O)N1CCN(c2ncnc3cccc(F)c23)CC1,0.7263
12,CC(C)CC(C)NC1CCN(c2ccc(-c3cscn3)cc2)CC1 (stereo not drawn),3.924
13,COc1ccc(C)cc1CNC(=O)C1=NN(c2ccccc2)C(=O)CN1,14.16
14,CCC(CO)N(Cc1ccsc1)Cc1cccc(O)c1 (stereo not drawn),4.07
15,CCC(=O)NCc1cc(Br)c(OC)c(OC)c1,-2.986
16,CCS(=O)(=O)N1CCC(CSc2ccccc2)C1 (stereo not drawn),-7.795
17,COc1cc(NC(=O)Cn2ccc3sc(C)cc3c2=O)cc(OC)c1,-10.49
18,CN(Cc1ccc(F)c(F)c1)C(=O)CCc1nc(-c2nnc[nH]2)no1,-9.092
19,Cn1ccc(C(=O)N2C[C@@H]3OCCN(c4ncccn4)[C@@H]3C2)n1.O=C(O)C(F)(F)F,98.93
20,CC(NC(=O)c1cccs1)C(=O)NCc1ccccc1CN1CCCC1 (stereo not drawn),1.8
21,CN1CCCC(CNS(=O)(=O)N2CCc3ccccc3C2)C1 (stereo not drawn),2.763
22,CNC(=O)c1nc2c(s1)CCN(C(=O)c1cccc(OC)c1)CC2,-8.352
23,c1cc(-c2noc(CN3CCc4c(ncn4C4CC4)C3)n2)cs1,0.1339
24,Cc1nn(C)c(N(C)C)c1CNC1CCc2c(F)cccc21.Cl (stereo not drawn),-3.746
25,COC[C@]12COC[C@H]1CN(C(=O)c1ccc(F)cc1C)C2,-9.416

row,SMILES,Percent Effect [%]
1,c1cc(-c2c[nH]c([C@@H]3COCCN3C3CCCCC3)n2)ccn1,-0.01712
2,CCN(C)C1CCCc2nc(C)sc21 (stereo not drawn),-11.76
3,CCOCCCNC(=O)c1cc(Br)c2c(c1)OCCO2,-17.45
4,CC(C)c1nnc2n1CCN(C(=O)c1ccc(OCC3CC3)nc1)C2,-21
5,CN1CCN(C(=O)N2CCC3(CCCN(C4CCOCC4)C3=O)C2)CC1 (stereo not drawn),106.4
6,Cc1cnc(C(=O)N2CCCN(Cc3csc(C)n3)CC2)cn1,7.438
7,CC(=O)N1CCC(N2CCN3C(=O)N(Cc4ccccn4)C[C@H]3C2)CC1,-4.667
8,CN(C)CCOc1ccc(CNC(=O)c2cccc(Cl)c2Cl)cc1,13.68
9,C[C@@H]1CN(CCOc2ccc(F)cc2)CC[C@@]1(O)C1CCOCC1,93.05
10,Cl.OC1(Cn2ccc3ncccc32)CCN(Cc2ccccn2)CC1,-13.22
11,COCCN1CCC(CNC(=O)Nc2ccc(F)c(Cl)c2)C1 (stereo not drawn),-3.47
12,COc1ccc(OC)c([C@@H]2N[C@H](c3nccs3)Cc3ccsc32)c1,139.9
13,Cc1nc(CN2C(=O)COC3(CCN(C)CC3)C2C)cs1.O=C(O)C(F)(F)F (stereo not drawn),127.2
14,Cc1nnc2n1CCN(C(=O)c1cc(C)n(-c3ccccn3)c1C)C2,-6.785
15,CN(C)CCN1CCOCC12CCN(C(=O)C1CC1)CC2.O=C(O)C(F)(F)F.O=C(O)C(F)(F)F,105.8
16,CCc1nc(C2CCCN2Cc2noc(Cc3ccccc3)n2)no1 (stereo not drawn),-2.758
17,CC(C)N(Cc1ccc(C#N)cc1)C(=O)NCCNc1ncccn1,-6.799
18,O=C(CCn1ccccc1=O)Nc1ccc(F)c(Cl)c1,4.502
19,Cn1cc(Br)cc(NC(=O)CC2CCC2)c1=O,5.375
20,CS(=O)(=O)c1cccc(C(=O)NCc2nc3cc(F)ccc3[nH]2)c1,93.8
21,Cc1cccc(NC2CCN(C(=O)Nc3cc(C)on3)CC2)n1,-9.175
22,Cc1ccnn1CC(=O)Nc1cc(-c2ccncc2)[nH]n1,-6.833
23,Cc1noc([C@@H](C)NCc2ccc(F)cc2)c1C(=O)O.Cl,-4.042
